Our source for the outcome values is PubChem BioAssay AID1053117 (Broad Institute, 2014).

Structures are written as SMILES. Measured potencies and affinities stand elsewhere. Activity calls are given as the source filed them.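 The calls were made as follows: active = compounds lowering cell ATP signal with a fitted half-effect dose at most twice the top valid dose; inconclusive = flat curve with 30 to 70% signal loss, or bad fit; inactive = wrong direction, flat within 30%, or weaker than limit.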

This experiment in a line: viability loss in HEK293 kidney cells – cell-based, cherry-picks, set 5, cytotoxicity control, dose response (AID 1053117).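 Also: more negative means greater loss of ATP signal and more cytotoxicity.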 The conditions noted are these: HEK293T viability, CellTiter-Glo ATP luminescence, 72 h; series mostly up to 26 µM.
Take `O=C(c1cccnc1)N1C[C@H]2[C@@H](c3ccccc31)[C@H](CO)N2CC1CCCC1`: the result was inactive.

As for `CSc1ccccc1C(=O)C1CCCN(C(=O)CCc2cccnc2)C1` (stereo not given), the outcome was inactive.

In the case of `Cc1ccc(NC(=O)COC(=O)c2cc(Cl)ccc2[N+](=O)[O-])c(C)c1`, the compound was called inactive.

For `COC(=O)C[C@@H]1CC[C@@H]2[C@@H](COc3ccc(NC(=O)Cc4cccs4)cc3C(=O)N2C)O1`, the result was inactive.

With `O=C(CCC(=O)c1cccs1)NCc1cccnc1`, the call was inactive.

Turning to `N#C[C@@H]1[C@H](c2ccccc2C2=CCCCC2)[C@H](CO)N1S(=O)(=O)c1ccccc1`, the outcome was inactive.

As for `CCOC(=O)C1=C(C)Nc2nc3ccccc3n2C1c1ccncc1` (stereo not given), the compound was called inactive.

On to `C[C@@H]1CN([C@H](C)CO)C(=O)c2cc(-c3ccccc3)cnc2O[C@@H]1CN(C)Cc1ccccc1`, for which the outcome was inactive.

As to `COc1ccc(CCNC(=O)C2CCN(Cc3nc(-c4ccccc4F)oc3C)CC2)cc1OC`, the compound was called inactive.

Regarding `Cc1cccc(NC(=O)Nc2ccc(S(=O)(=O)Nc3onc(C)c3C)cc2)c1`, the call was inactive.

On to `Cc1ccc(S(=O)(=O)N2CC[C@H]3[C@H](CO)Nc4ccc(-c5cccc(C(=O)N(C)C)c5)cc4[C@H]32)cc1`, for which the result was inactive.

Regarding `O=C(Nc1nc(-c2ccncc2)cs1)C1COc2ccccc2O1` (stereo not given), the call was inactive.

Regarding `COc1ncccc1C(=O)NC1CCCc2c1cnn2-c1ccc(C)c(C)c1` (stereo not given), the compound was called inactive.

Take `COC(=O)c1c(NC(=O)CN2CCN(c3ccccc3Cl)CC2)sc(C)c1C`: the call was inactive.

For the compound `CN(C)C(=O)c1ccc(-c2ccc3c(c2)[C@H]2[C@H](CCN2C(=O)c2ccc(F)cc2)[C@H](CO)N3C)cc1`, the call was inactive.
